Compound activity deposited in PubChem by National Center for Advancing Translational Sciences (NCATS).
The sample as a whole holds a higher share of hits than the screen did.
Pf Dd2 inh = qHTS Primary assay for Inhibitors of Plasmodium falciparum Dd2 growth in vitro. P. falciparum Dd2 growth, SYBR Green, 72 h. Potency, µM (series often up to 28.9 µM), inactives show top-dose activity, negative = inhibition, actives largely listed as inhibitors. hit rate 4.3% among 120,000. AID 1347417, 2020; active = well fitted inhibition curve with a large enough effect;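 also: plate controls were DMSO vehicle for no effect and reference drug for full effect; nearly all actives have a fitted effect of over 65% in size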
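Readout: SYBR Green fluorescence, 485 nm excitation, 535 nm emission, after ~16 h lysis at 37C. Before that, Dd2-infected red cells (2.5% hematocrit) grew 72 h with compound, 29 uM top final concentration.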
* = called active by the depositor; i = inactive; [ ] = remark or other dose. Potency is read from the fitted curve at half-maximal effect.

SMILES	Pf Dd2 inh
CCCc1cc(=O)oc2c3c(ccc12)OCN(Cc1ccccc1OC)C3	3.2µM*
O=C(Nc1ccc2c(N3CCCCC3)ncnc2c1)c1ccsc1	7.1µM*
CN1CCC(C)(CNc2ncc(C(C)(C)C(=O)O)c(N3CCOCC3)n2)C1 (stereo not drawn)	-7%
COc1cc(NC(=O)c2cc(C)nc3c2c(C)nn3-c2ccccc2Cl)cc(OC)c1	-28%
O=C(NC[C@H]1OC[C@@H](NC2CCC2)[C@@H]1O)c1ccccc1	-26%[44.1 µM]
CC(C)CN1C(=O)c2ccccc2C(C(=O)Nc2ccc(C(N)=O)cc2)C12CCCCC2 (stereo not drawn)	13µM*
CN1CCc2[nH]cnc2C12CCN(C(=O)c1cc(=O)[nH]c3ccccc13)CC2	-1%
Cc1ccc(Nc2nnc(-c3ccc(C)c(S(=O)(=O)N4CCN(C)CC4)c3)c3ccccc23)cc1	7.9µM*
COc1ccc(C(=O)N2C[C@@H](Oc3cccnc3)C[C@H]2C(N)=O)c(OC)c1	8%
CCOC(=O)C1CCCN(c2nc3c(S(=O)(=O)c4ccc(CC)cc4)nnn3c3ccc(Cl)cc23)C1 (stereo not drawn)	-30%
COc1ccc(NC(=O)[C@@H]2COCC(=O)N2Cc2ccc(OC)c(OC)c2)cc1Cl	-13%
O=C1Cc2c(-c3ccccc3Cl)n[nH]c2CN1Cc1ccccn1	8%[44.1 µM]
COC(=O)c1ccc(OCC2c3cc(OC)c(OC)cc3CCN2C(=O)c2ccc(F)cc2)cc1 (stereo not drawn)	11µM*
Cc1ccc(C(=O)N2CCc3sc(C(=O)NCc4ccc(N(C)C)cc4)cc3C2)cc1	-20%
COc1ccc(CCC(=O)N2CCC3(CC2)CC(Cc2nc(-c4cnccn4)no2)CCO3)cc1 (stereo not drawn)	i
CN(CCN1CCCCCC1)C(=O)c1cc(COc2ccccc2)[nH]n1	7.9µM*
COc1ccc(CN2CC3(CCN(C(=O)c4cccs4)CC3)C2=O)cc1	-14%
CC1(C(=O)NCCc2ccccn2)CCc2cnc(NCc3ccccc3)nc21 (stereo not drawn)	-21%[44.1 µM]
Cc1noc(C)c1CC(=O)N1[C@@H]2CC[C@H]1CC(NC(=O)c1ccncc1)C2 (stereo partly drawn)	9%
COc1ccc(-c2noc([C@@H]3C[C@H](NC(=O)COCC(=O)O)CN3C)n2)cc1	-18%[44.1 µM]
Cc1ccsc1CN1CCc2c(sc3ncnc(N(C)C)c23)C1	5µM*
O=C1Nc2ccccc2CC12CCCN2C1COC1 (stereo not drawn)	23%[44.1 µM]
CNC(=O)[C@@H]1CN(C(=O)c2ccc3cc[nH]c3c2)C[C@H]1C1CCN(C)CC1	19%
COCCn1nc2n(c1=O)CCN(C(=O)c1cc(F)ccc1F)CC2	70%
Cc1ccc(-c2nc(C(=O)NC(C)c3ccccc3)no2)cc1 (stereo not drawn)	i
SMILES	Pf Dd2 inh
CC1CCN(C(=O)CSc2nc3c([nH]c4ccccc43)c(=O)n2-c2ccccc2)CC1	29%
COc1ccc(OC)c(S(=O)(=O)N2CCCC(Cn3c(C)nc4cccnc43)C2)c1 (stereo not drawn)	i
COCCn1ncc(N2CCCC(CC(=O)NCCN3CCOCC3)C2)cc1=O (stereo not drawn)	31%
CCN(CC)c1cc2c(cc1F)c(=O)c(S(=O)(=O)c1cccc(C)c1)cn2C	9%
c1cc(-c2cc(-c3ccc4cn[nH]c4c3)cn3cncc23)ccn1	-2%[44.1 µM]
Cc1nc(-c2ccccc2)sc1-c1ccc(SCC(=O)Nc2cccc(C(F)(F)F)c2)nn1	-8%
COCCN1CCN(C[C@@H]2C=C(C)[C@H](Cc3nnc(-c4cccnc4)o3)C[C@H]2C(C)C)CC1	-16%
CCC[C@H]1CN(C(=O)c2cc(C(F)(F)F)ccc2Cl)C[C@@H]1N	i
Cc1cc(C)cc(NC(=O)c2cc(S(=O)(=O)N3CCCCC3)c[nH]2)c1	28%
Cc1noc2c(N3CC[S+](=O)([O-])CC3)cc(-c3cccs3)nc12	-22%[44.1 µM]
COCCN1C(=O)[C@H]2CN(Cc3ccccc3)C[C@H]2C1=O	99%
COc1ccc(NC(=O)N2C[C@@H](F)C[C@H]2C(=O)N2CCCCC2)cc1OC	-6%
O=[S+]1([O-])NCC2(CCN(Cc3cccnc3)CC2)Oc2ncccc21	6%
CCOc1ccc(Nc2c(S(=O)(=O)c3ccc(C)cc3)cnc3ccccc23)cc1	-14%
COc1ccc(NC(=O)Cn2c(=O)n(Cc3nc(C)no3)c(=O)c3cc4c(cc32)OCO4)cc1OC	-8%
CCn1cc(S(=O)(=O)c2cccc(C)c2)c(=O)c2cc(F)c(N3CCCCC3C)cc21 (stereo not drawn)	26%
CCCn1c(C)cnc1CC1CCN(S(C)(=O)=O)CC1	i
COc1ccc(-c2ccc3c(c2)C(=O)N2CC[C@H](NC(=O)CSC)[C@H]2C(=O)N3)cc1	i
